# Screening results from PubChem BioAssay.
# CHT allo act = allosterically activates the human high affinity choline transporter | CHT-expressing cells, membrane potential dye, choline EC20; stronger effect = higher value; LV-AA mutant CHT in HEK293 cells | AID 488977 | 310,000 compounds, 0.49% hits | B-score at 10 µM;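 active means initial fluorescence not abnormally high and integrated response B-score, plate-corrected, over 3 SD above library mean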
# Target sequence (Q9GZV3 whole entry, looked up): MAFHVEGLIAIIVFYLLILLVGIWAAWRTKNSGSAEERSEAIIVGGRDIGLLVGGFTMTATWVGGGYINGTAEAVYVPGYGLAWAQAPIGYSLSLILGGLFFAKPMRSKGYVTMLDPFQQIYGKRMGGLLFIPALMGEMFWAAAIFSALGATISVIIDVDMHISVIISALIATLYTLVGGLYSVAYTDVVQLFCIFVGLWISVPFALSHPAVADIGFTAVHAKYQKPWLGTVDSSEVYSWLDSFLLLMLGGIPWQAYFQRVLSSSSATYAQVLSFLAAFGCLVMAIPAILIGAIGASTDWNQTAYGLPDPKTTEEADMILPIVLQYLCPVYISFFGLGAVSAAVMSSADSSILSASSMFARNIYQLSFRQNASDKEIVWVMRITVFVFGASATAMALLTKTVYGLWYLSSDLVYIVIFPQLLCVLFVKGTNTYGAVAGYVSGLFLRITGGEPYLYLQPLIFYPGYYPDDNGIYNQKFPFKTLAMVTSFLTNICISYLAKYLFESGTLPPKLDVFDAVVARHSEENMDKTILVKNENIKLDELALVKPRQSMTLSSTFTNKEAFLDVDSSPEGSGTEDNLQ
# ANO1 block = mouse TMEM16A channel inhibition, primary screen | HEK293 TMEM16A/YFP iodide influx fluorescence, ionomycin | Q8BHY3 | normalized B-score (activity score, 25-100; higher = stronger inhibition) at 10 µM | 310,000 compounds, 1.2% hits;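 active means ratio plate-corrected score three or more library SD toward inhibition, starting fluorescence score within five deviations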;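 further: score derived from kinetic fluorescence span divided by baseline fluorescence per well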
# CHT inh = inhibitors of human choline transporter CHT | 310,000 compounds, 0.86% hits | CHT-expressing cells, membrane potential dye, choline response; stronger effect = lower value | B-score at 10 µM | AID 488975;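 active means B-score over 3 SD under the library average, and starting fluorescence ratio not unusually high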;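 further: choline stimulus applied at its EC90 after an EC20 pre-addition; B-score computed on integrated fluorescence ratio after choline addition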
# TMEM16A act = mouse TMEM16A channel activation, primary screen; 340,000 compounds, 0.3% hits; HEK293 TMEM16A/YFP-H148Q/I152L, iodide quench fluorescence; stronger effect = lower value; B-score at 10 µM; Q8BHY3; AID 623877;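 active means fluorescence-ratio B-score plate-corrected deviation score at least 3 library SD below zero, with starting fluorescence score within 5 deviations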;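 further: channel opened by trigger with iodide after compound preincubation; score built on the fluorescence ratio of max minus min over baseline; more negative score means more quench and so TMEM16A activation or potentiation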
# An asterisk follows results filed as active; i = inactive; x = no result given. The list is not random: actives were taken first. Their share in the collection is about 2.4%.
SMILES,CHT allo act,ANO1 block,CHT inh,TMEM16A act
CC(C)OCCCn1c(=N)c(C(N)=S)cc2c(=O)n3ccccc3nc21,6.6*,i,i,i
COc1ccc2nc3cc(Cl)ccc3c(C#N)c2c1,i,i,i,-7.2*
Cc1cc(C(=O)COc2cccnc2[N+](=O)[O-])c(C)n1Cc1cccs1,i,i,i,i
COc1ccc(/C=C2\Oc3cc(OCC(=O)N4CCC(C(=O)O)CC4)ccc3C2=O)c(OC)c1OC,i,i,i,i
CC1(C)CC[C@]2(C(=O)O[C@@H]3OC(CO)[C@@H](O)[C@H](O)[C@H]3O)CC[C@]3(C)C(=CCC4[C@@]5(C)CC[C@H](O[C@@H]6OC(C(=O)O)[C@@H](O)[C@H](O)[C@H]6O)C(C)(C)C5CC[C@]43C)[C@@H]2C1 (stereo not given in full),x,x,x,-8.8*
O=[N+]([O-])c1cccc(CNc2ccc3c(c2)CCC3)c1,i,i,i,i
O=c1cc(CN2CCCc3ccccc32)nc2sccn12,i,i,i,-11*
O=C(Nc1ccc(Cl)cc1)c1csc(-c2ccncc2)n1,i,i,i,i
COc1ccc(C(=O)NC(Cn2ccnc2)C(C)(C)C)cc1OC1CCN(C(C)C)CC1 (stereo not given),i,i,-8.7*,i
COc1ccc(C(CNC(=O)c2cccc(S(=O)(=O)N3CCOCC3)c2)N2CCCC2)cc1 (stereo not given),x,x,x,i
O=S(=O)(Nc1ccc2c(c1)OCCO2)c1ccc2oc3ccccc3c2c1,i,25*,i,i
CC(C)(C)NC(=O)NC(=O)CN1CCN(c2ncc(C(F)(F)F)cc2Cl)CC1,i,25*,i,i
Cc1cccc(NC(=O)C2CCN(S(=O)(=O)c3c(C)c(C)cc(C)c3C)CC2)n1,i,100*,i,i
Cn1c(SCc2nc3ccccc3c(=O)[nH]2)nc2ccccc21,i,i,i,i
COc1ccccc1NC(=O)CCCCCN1C(=O)c2cccc([N+](=O)[O-])c2C1=O,i,i,i,i
COC(=O)c1c(NS(=O)(=O)Cc2ccccc2)sc2c1CCCC2,i,i,i,i
CCOC(=O)c1sc(NC(=O)CSc2nc(-c3ccco3)cc(C(F)(F)F)n2)c(C(=O)OCC)c1C,x,x,x,-7.7*
O=C1c2ccccc2NC(c2ccc(O)cc2)N1c1ccccc1 (stereo not given),i,i,i,x
O=S(=O)(c1ccccc1)N1CCN(C(=S)Nc2ccccc2)CC1,i,i,i,i
O=C1/C(=C/c2ccccn2)SC(=S)N1N1CCOCC1,i,i,i,i
COc1ccc(F)cc1CSc1nnnn1-c1ccc(O)cc1,i,25*,i,i
COc1cc(/C=N/n2cnnc2)ccc1OCC(=O)N1CCOCC1,9.6*,i,i,i
O=c1[nH]snc1N1CCOCC1,i,i,i,i
Cc1c(C(C)C)c(=O)n(-c2ccc(S(=O)(=O)NCc3ccccc3)cc2)n1C,i,25*,i,i
Nc1nc(N2CCN(C/C=C/c3ccccc3)CC2)nc2ccccc12,i,i,-6.8*,i
SMILES,CHT allo act,ANO1 block,CHT inh,TMEM16A act
CC(Oc1ccc(Br)cc1)C(=O)Nc1ccc(S(=O)(=O)N(C)C2CCN(C)CC2)cc1 (stereo not given),7.1*,i,i,-10*
O=C1OC(/C(=C\Nc2cc(Cl)ccc2O)[N+](=O)[O-])c2ccccc21 (stereo not given),i,i,i,i
CCOCCCN1CC(C(=O)NCc2ccc3c(c2)OCO3)CC1=O (stereo not given),i,i,i,i
Cc1cc(C)cc(NC(=O)C(OC(=O)C2=COCCO2)c2ccccc2)c1 (stereo not given),i,i,i,i
O=C(CCCc1nc2ccccc2s1)NNC(=O)CCN1CCN(Cc2ccccc2)CC1,i,i,i,-22*
N#CC(C(=O)C12CC3CC(CC(C3)C1)C2)c1nc2ccccc2[nH]1 (stereo not given),i,i,i,-9.5*
O=C(Nc1ncc(S(=O)(=O)c2ccc([N+](=O)[O-])cc2)s1)c1ccc2ccccc2c1,i,100*,i,i
COc1ccc(-c2noc(C3CCCN(C(=O)c4ccccc4)C3)n2)cc1 (stereo not given),i,i,i,i
Cc1ccc(C(=O)N2CCN(C)CC2)cc1[N+](=O)[O-],i,i,i,i
CC(C)c1ccc(OCC(=O)NNC(=S)NC(=O)c2ccco2)c(Br)c1,i,i,i,i
